# Test results as given in PubChem BioAssay AID687014 (The Scripps Research Institute Molecular Screening Center, 2013).
# Out of some 370,000 compounds screened, about 6,800 (1.8%) were called active. This excerpt belongs to a sample that is enriched for actives. A number with no mark means an inactive call.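 How the source made its calls: active means activation above a cutoff set at the mean of all screened compounds plus 3 SD (cut at about 10% in these data); inactive means the rest.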
# System: Nuclear hormone receptor DAF-12 (Heterodera glycines), GAL4 fusion
# Assay: H. glycines DAF-12 receptor agonists, primary screen, cell-based, luminescence, HEK293, GAL4 fusion, UAS-luciferase (AID 687014);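 further: 0% = DMSO wells and 100% = sodium butyrate wells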
# Conditions: HEK293 GAL4-hgDAF12 UAS-luciferase reporter, agonist luminescence; at 6.8 µM; active compounds read high; normalized to butyrate control
row,SMILES,activation
1,CS(=O)(=O)N(CC(=O)NC1CCCC1)Cc1ccc(F)cc1,-0.56%
2,CC(=O)N1C(C)c2ccccc2C(C)(C)CC12CCCCC2 (stereo not drawn),-2.75%
3,CCNc1nc(-c2cc3ccccc3o2)cs1,12.5% (active)
4,O=C(Nc1ccccc1)O/N=C1/CCCc2occc21,1.6%
5,Cc1ccc(NC(=O)CNCc2ccccn2)cc1S(=O)(=O)N(C)C,3.01%
6,Cc1cc2c(nc1C)CCCN2C,0.83%
7,O=C(NN=Cc1ccco1)C(=O)Nc1ccc(Cl)c([N+](=O)[O-])c1,-2.99%
8,Cc1cccc(OCC(=O)Nc2ccc(C(=O)O)cc2NC(=O)COc2cccc(C)c2)c1,-2.94%
9,CCOc1ccc(NC(=O)C2CCCN(C(=O)Nc3ccccc3)C2)cc1 (stereo not drawn),1.89%
10,CCOC(=O)C1CCCN(C(=O)c2cc(-c3cccs3)oc2C)CC1 (stereo not drawn),-2.05%
11,Cc1ccc(-c2cn3cc(C)ccc3n2)cc1,-15.8%
12,CN(C)[C@H]1CCN(c2cccc3c2S(=O)(=O)N2CC[C@H](C2)O3)C1,-1.45%
13,O=C(Nc1nnc(-c2ccc(Cl)cc2)o1)c1ccccc1Br,3.84%
14,Cc1ccc(NNC(=O)c2cccs2)cc1Cl,1.51%
15,COc1cccc(/C=C2\CC3(OC(C)=O)CCCN2C3)c1 (stereo not drawn),1.14%
16,C[C@@H]1CN([C@@H](C)CO)C(=O)c2cccc(NC(=O)Nc3cccc4ccccc34)c2O[C@H]1CN(C)S(=O)(=O)c1ccccc1F,-4.71%
17,CC12CCC(C(=O)N3CCN(c4ncccn4)CC3)(c3nc4ccccc4nc31)C2(C)C (stereo not drawn),-2.77%
18,Cc1ccc(-n2c(SCC(=O)Nc3cccc4ccccc34)nnc2-c2ccccn2)cc1,-2.36%
19,COc1cc(/C=C(\C#N)c2nc3c(s2)CC(C)CC3)ccc1O (stereo not drawn),13.1% (active)
20,CCN(CC)S(=O)(=O)c1ccc(-c2cn3ccc(C)cc3n2)cc1,10.8% (active)

row,SMILES,activation
1,Cc1ccc(C(=O)Nc2ccc(C)c(S(=O)(=O)N(C)C)c2)s1,17.3% (active)
2,COc1ccc(Cn2cc(COC(=O)N(C)Cc3ccccc3)nn2)cc1,2.67%
3,CCOC(=O)[C@@]12CCC3=C1N(CCC3)C(=O)[C@H](CC(=O)N1CCN(C(=O)c3ccco3)CC1)C2,-0.79%
4,CC(=O)OC12CCCN(C1)/C(=C/c1ccncc1)C2 (stereo not drawn),-1.43%
5,O=C(N/N=C\c1ccc(Br)cc1)c1ccc(Cn2cccn2)o1,10.5% (active)
6,COc1cccc(CNCc2ccc3c(c2)OCO3)c1,-0.87%
7,CN(c1ccc(O)cc1)c1nc(-c2cccnc2)cs1,11% (active)
8,O=C(COC(=O)c1ccc(O)cc1O)NNC(=O)c1cccs1,0.57%
9,Cc1ccc2nc(CN(C)C(=O)[C@@H](Cc3ccccc3)NC(=O)[C@H]3O[C@@H](n4ccc(=O)[nH]c4=O)[C@H](O)[C@@H]3O)[nH]c2c1,-0.28%
10,CC(C)C(=O)Nc1c(C(=O)c2ccc(F)cc2)oc2ccccc12,-0.79%
11,NC(=O)c1ncn([C@@H]2O[C@H](C(=O)O)[C@@H](O)[C@H]2O)n1,1.3%
12,CCCCC(=O)N[C@@H]1CC[C@@]23CCCN2C(=O)CCC[C@H]3[C@H]1C,0.52%
13,COc1cc(/C=N/O)ccc1OCc1ccc([N+](=O)[O-])cc1,19.8% (active)
14,O=C(CSc1nc2ccccc2n1Cc1ccccc1)NNC(=S)Nc1ccccc1,-0.74%
15,Cc1cc(N2CCN(C(=O)OC(C)(C)C)C[C@H]2C)ccc1N1CCN(Cc2ccccc2)[C@H](C)C1,-0.97%
16,C=CCN1C(=O)N(Cc2ccccc2)c2ccccc2S1(=O)=O,-2.37%
17,N#Cc1c(-c2ccccc2)c(-c2ccccc2)n[nH]c1=O,0.04%
18,C/C(=N/NC(=O)c1ccn(C)n1)c1ccncc1,7.12%
19,COc1ccc(CN2C(=O)N3Cc4cc(OC)ccc4C3CS2(=O)=O)cc1 (stereo not drawn),-2.75%
20,O=C(CN1CCC(NC(=O)NCc2ccccc2)CC1)Nc1ccc2c(c1)OCCO2,1.23%

row,SMILES,activation
1,O=C(NCCc1c[nH]c2ccccc12)c1cc2ccccc2oc1=O,14.6% (active)
2,CCSc1ccccc1C(=O)Nc1ccc2c(c1)OCO2,3.85%
3,COCCNC(=O)CSc1nc2sccc2c(=O)n1-c1ccccc1,-2.26%
4,CC1CCCCC1NC(=O)Cn1c(=O)cnc2ccccc21 (stereo not drawn),-0.26%
5,O=C(NC1CCCCN(Cc2ccc(Cl)cc2)C1=O)c1ccc(Br)cc1 (stereo not drawn),-3.05%
6,O=C(CCc1ccccc1)Nc1nn[nH]n1,0.42%
7,Fc1ccc(-c2ccc(CNCc3ccccn3)o2)cc1Cl,-0.65%
8,C=CCOC/C=C/C#CCN(CC=C)Cc1ccc(OC)cc1OC,5.3%
9,O=C(Nc1ccccc1Cl)c1ccc2nsnc2c1,12.6% (active)
10,O=[N+]([O-])c1cc2ccccc2nc1-c1ccccc1,4.98%
11,COC(=O)[C@]12C[C@H](CC(=O)NCc3ccccc3)C(=O)N(CCC3=CCCCC3)C1=C[C@H](C(C)(C)C)O[C@@H]2C,-0.89%
12,CC(C)(C)n1nc2c(c1NC(=O)c1ccc(S(=O)(=O)N3CCCC3)cc1)CS(=O)C2 (stereo not drawn),-0.9%
13,CCc1ccc(NC2Nc3cc(C)nn3S2)cc1 (stereo not drawn),19.2% (active)
14,CCc1cc(C(=O)Nc2nnc(C3CC3)s2)sc1C,1.89%
15,O=c1oc(/C=C/c2ccccc2)nc2ccccc12,16% (active)
16,C/C(CC(=O)NC(C)(C)C)=N\NC(=O)c1ccco1,12.8% (active)
17,N#Cc1ccc(N2Cc3ccccc3/C2=N/C(=O)Nc2ccc(Cl)cc2)cc1,2%
18,Cc1csc(NC(=O)Nc2ccccc2[N+](=O)[O-])n1,25.4% (active)
